Reference: PubChem BioAssay AID1159580 (chemical genetic matrix, 2015)
Several values for one entry are separate records, joined by “and”; a condition that tells them apart may be missing. Equal entries are not always repeated. The whole screen tested about 5,500 compounds, of which about 2,000 (36%) were called active. Another 18% or so got no clear call; they are omitted. Rule as the data show it: active = normalized growth mostly below about 0.91 (no sharp cut-off); inconclusive = no clear call, values can overlap the other calls; inactive = mostly above about 0.92. The list shows a part of the results.

Experiment: chemical genetic growth profiling, strain panel (AID 1159580);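 also: tested at 20 µM; growth read once vehicle control cultures reached saturation at 30 °C; 1 = growth at the plate median or of vehicle wells; lower values mean less growth of the strain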
Details: S. cerevisiae deletion strains, growth OD

Measured: normalized growth

CC(Cc1ccc(O)c(O)c1)(NN)C(=O)O (stereo not drawn)
inactive: locus YAL021C, strain ccr4, stronger effect = lower value 1 | locus YAL026C, strain drs2, stronger effect = lower value 1 | locus YAL030W, strain snc1, stronger effect = lower value 0.997 | locus YBL061C, strain skt5, stronger effect = lower value 1.01 | locus YBR009C, strain hhf1, stronger effect = lower value 0.982 | locus YBR021W, strain FUR4, stronger effect = lower value 1.01 | locus YBR023C, strain chs3, stronger effect = lower value 0.976 | locus YBR171W, strain sec66, stronger effect = lower value 1.01 | locus YBR229C, strain ROT2, stronger effect = lower value 1 | locus YBR231C, strain swc5, stronger effect = lower value 0.997 | locus YBR279W, strain paf1, stronger effect = lower value 0.988 | locus YCL011C, strain gbp2, stronger effect = lower value 1.02 | locus YCL016C, strain dcc1, stronger effect = lower value 1.01 | locus YCL029C, strain bik1, stronger effect = lower value 1.02 | locus YCL069W, strain vba3, stronger effect = lower value 1 | locus YCR088W, strain abp1, stronger effect = lower value 1 | locus YDL005C, strain med2, stronger effect = lower value 1 | locus YDL035C, strain GPR1, stronger effect = lower value 1 | locus YDL040C, strain nat1, stronger effect = lower value 1 | locus YDL074C, strain BRE1, stronger effect = lower value 0.972 | locus YDL101C, strain DUN1, stronger effect = lower value 1.02 | locus YDL134C, strain PPH21, stronger effect = lower value 1.04 | locus YDL185W, strain tfp1, stronger effect = lower value 0.989 | locus YDL192W, strain arf1, stronger effect = lower value 1.01 | locus YDR001C, strain nth1, stronger effect = lower value 0.994 | locus YDR069C, strain doa4, stronger effect = lower value 0.99 | locus YDR101C, strain arx1, stronger effect = lower value 1 | locus YDR137W, strain rgp1, stronger effect = lower value 1.04 | locus YDR159W, strain sac3, stronger effect = lower value 1 | locus YDR162C, strain NBP2, stronger effect = lower value 1.01 | locus YDR195W, strain ref2 0.972 | locus YDR297W, strain sur2, stronger effect = lower value 1 | locus YDR318W, strain mcm21, stronger effect = lower value 1.01 | locus YDR334W, strain swr1, stronger effect = lower value 0.999 | locus YDR335W, strain msn5, stronger effect = lower value 0.982 | locus YDR388W, stronger effect = lower value 1.01 | locus YDR392W, strain spt3, stronger effect = lower value 0.985 | locus YDR502C, strain sam2, stronger effect = lower value 1.01 | locus YEL003W, strain gim4, stronger effect = lower value 0.991 | locus YEL037C, strain rad23, stronger effect = lower value 1.02 | locus YEL061C, strain CIN8 (second series), stronger effect = lower value 0.999 | locus YEL061C, strain CIN8, stronger effect = lower value 1.01 | locus YER015W, strain faa2, stronger effect = lower value 0.984 | locus YER016W, strain bim1, stronger effect = lower value 1.01 | locus YER110C, stronger effect = lower value 1.02 | locus YER111C, strain swi4, stronger effect = lower value 1.01 | locus YER155C, strain BEM2 (second series), stronger effect = lower value 1.01 | locus YER155C, strain BEM2, stronger effect = lower value 0.999 | locus YER167W, strain BCK2, stronger effect = lower value 1.01 | locus YFR010W, strain ubp6, stronger effect = lower value 0.986 | locus YGL078C, strain dbp3, stronger effect = lower value 0.979 | locus YGL086W, strain mad1, stronger effect = lower value 1.02 | locus YGL167C, strain pmr1, stronger effect = lower value 1 | locus YGL173C, strain kem1, stronger effect = lower value 1.03 | locus YGL227W, strain vid30, stronger effect = lower value 0.989 | locus YGL240W, strain doc1, stronger effect = lower value 1 | locus YGL248W, strain PDE1, stronger effect = lower value 0.991 | locus YGL253W, strain hxk2, stronger effect = lower value 0.997 | locus YGR078C, strain PAC10, stronger effect = lower value 0.966 | locus YGR135W, strain pre9, stronger effect = lower value 1.01 | locus YGR229C, strain SMI1, stronger effect = lower value 0.992 | locus YGR252W, strain gcn5, stronger effect = lower value 1.01 | locus YHR013C, strain ard1, stronger effect = lower value 1.04 | locus YHR027C, strain rpn1, stronger effect = lower value 0.995 | locus YHR030C, strain SLT2, stronger effect = lower value 0.997 and 0.958 | locus YHR079C, strain IRE1 (second series), stronger effect = lower value 1.02 | locus YHR079C, strain IRE1, stronger effect = lower value 0.961 | locus YHR094C, strain hxt1, stronger effect = lower value 1.01 | locus YHR129C, strain ARP1, stronger effect = lower value 1.01 | locus YHR142W, strain chs7, stronger effect = lower value 1.02 | locus YHR200W, strain rpn10, stronger effect = lower value 1.01 | locus YIL066C, strain RNR3, stronger effect = lower value 0.965 | locus YIL073C, strain SPO22, stronger effect = lower value 1.14 | locus YIL125W, strain kgd1, stronger effect = lower value 1 | locus YIR030C, strain dcg1, stronger effect = lower value 1.01 | locus YJL092W, strain hpr5, stronger effect = lower value 0.997 | locus YJL095W, strain BCK1 (second series), stronger effect = lower value 0.996 | locus YJL095W, strain BCK1, stronger effect = lower value 1 and 0.954 | locus YJL115W, strain asf1, stronger effect = lower value 0.983 | locus YJL129C, strain trk1, stronger effect = lower value 1.02 | locus YJL134W, strain LCB3, stronger effect = lower value 1 | locus YJL154C, strain vps35, stronger effect = lower value 1.01 | locus YJL164C, strain tpk1, stronger effect = lower value 1.01 | locus YJL166W, strain qcr8, stronger effect = lower value 1.02 | locus YJL168C, strain set2, stronger effect = lower value 1.01 | locus YJL187C, strain SWE1 (second series), stronger effect = lower value 1 | locus YJR043C, strain POL32, stronger effect = lower value 1.01 | locus YJR066W, strain TOR1, stronger effect = lower value 0.936
